Here are results for 27 molecules from PubChem BioAssay (EPA / NIEHS).

Where “and” joins values, the source holds several entries; their conditions need not be identical. Identical values can stand only once. Calls of active or inactive are those of the source. How the source made its calls: active means hit-call score of the fitted dose curve at least 0.9, where 1 is the maximum; inactive means score below 0.9.

Read-out in the assay: Interleukin-8 (IL8), CXCL8 (gene 3576)
Briefly: BSK_SAg_IL8: BioMAP Diversity Plus: SAg Assay for Interleukin-8 (IL8) Biomarker Activity (AID 2283094). The settings on record: primary human HUVEC with PBMC; actives raise or lower the signal. The method, boiled down: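 Primary human endothelial cells with PBMC, exposed 24 h; IL-8 determined by ELISA, analysed bidirectionally relative to DMSO.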
On to `CCCCc1oc2ccccc2c1C(=O)c1cc(I)c(OCCN(CC)CC)c(I)c1`, for which the concentration at half-maximal activity (AC50) is 15.1 µM (active).
As for `CCCCC(CC)C(=O)O` (configuration not stated), the outcome was inactive.
The same measure, in the same setting: under `O=C(CCCN1CCC(O)(c2ccc(Cl)cc2)CC1)c1ccc(F)cc1` stands “inactive”.
`CCC(C)c1ccccc1O` (configuration not stated): the outcome was inactive.
In the case of `O=P(O)(O)CCC(F)(F)C(F)(F)C(F)(F)C(F)(F)C(F)(F)C(F)(F)C(F)(F)C(F)(F)F`, the result was inactive.
Regarding `CCCCCCCCCCCCCCCCCC[N+](C)(C)Cc1ccccc1`, the AC50 is 10 µM (active).
As for `CC(=O)Nc1ccc(O)cc1`, the result was inactive.
Same read-out and setting: under `CN(CCO)S(=O)(=O)C(F)(F)C(F)(F)C(F)(F)C(F)(F)C(F)(F)C(F)(F)C(F)(F)C(F)(F)F` stands “inactive”.
On the same count and under the same terms, the entry for `OCC(F)(F)C(F)(F)C(F)(F)C(F)(F)C(F)(F)C(F)(F)C(F)(F)C(F)(F)C(F)(F)C(F)(F)C(F)(F)F` is “inactive”; for `O=P(O)(O)CCC(F)(F)C(F)(F)C(F)(F)C(F)(F)C(F)(F)C(F)(F)F` it is “inactive”; for `CS(=O)(=O)c1ccc([C@@H](CC2CCCC2)C(=O)Nc2cnccn2)cc1Cl` it is “inactive”.
On the same count and under the same terms, the entry for `O=C1c2ccc(O)c(O)c2C(=O)c2c(O)ccc(O)c21` is “inactive”.
Regarding `O=C(O)CCC(F)(F)C(F)(F)C(F)(F)C(F)(F)C(F)(F)C(F)(F)F`, the result was inactive.
As to `C[C@]12CC[C@@H]3c4ccc(O)cc4CC[C@H]3[C@@H]1C[C@@H](O)[C@@H]2O`, the result was inactive.
In the case of `OCCN1CN(CCO)CN(CCO)C1`, the half-maximal activity concentration (AC50) is 13.1 µM (active).
With `CC1=NN(c2ccccc2)C(=O)C1`, the result was inactive.
Take `Oc1cc2ccccc2cc1O`: the result was inactive.
Turning to `OCC(CO)(CBr)CBr`, the outcome was inactive.
Regarding `O=C(CC(=O)C(F)(F)C(F)(F)C(F)(F)F)c1cccs1`, the AC50 is 3.52 µM (active) and 10.7 µM (active).
On to `O=S(=O)(O)C(F)(F)C(F)(F)C(F)(F)C(F)(F)C(F)(F)C(F)(F)C(F)(F)C(F)(F)C(F)(F)C(F)(F)F`, for which the result was inactive.
As for `CCOC(=O)CN[C@@H](C(=O)N1CC[C@H]1C(=O)NCc1ccc(/C(N)=N/O)cc1)C1CCCCC1`, the result was inactive.
With `CN(C)c1ccc(C(=C2C=CC(=[N+](C)C)C=C2)c2ccccc2)cc1`, the AC50 is 2.78 µM (active).
In the case of `CCCCCc1ccc(O)cc1`, the AC50 was 30.6 µM (active).
In the case of `CN(Cc1cnc2nc(N)nc(N)c2n1)c1ccc(C(=O)N[C@@H](CCC(=O)O)C(=O)O)cc1`, the outcome was inactive.
With `CCCCCCCCCCCCCCC`, the result was inactive.
On to `CN(C)CCOC(c1ccccc1)c1ccccc1`, for which the outcome was inactive.
As for `Cc1ccc(C(=O)c2ccccc2)cc1`, the result was inactive.

By AC50 is commonly meant the midpoint of the concentration-response curve, whichever way the signal moves.
